This is an account of results in PubChem BioAssay.

The term inhibition denotes the relative decrease from the control value, in per cent.

A short description of test [1]: inhibitors of TNFa-induced NFkB p65 translocation, primary screen, imaging, HUVEC, MLSMR starter and 10KST1 sets (AID 438;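 active = inhibition above 20% together with a positive visual image hit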;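 note: compound added about 3h40 before a 20 min TNFalpha stimulation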;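 for inhibition: signal is the nuclear over cytoplasmic p65 intensity ratio per well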). Particulars: HUVEC TNFa-induced p65 nuclear translocation; cell count: measured here: nuclei count (cytotoxicity indicator), at 2.08 µM; inhibition: at 2 µM, stronger effect = higher value, 0% TNFa-plus-vehicle, 100% no-TNFa wells.
A short description of test [2]: inhibitors of mutant huntingtin aggregation, primary screen, imaging, exon1htt(103Q)mCFP cells, high-content imaging (AID 483;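 active = visual image review flags a hit and inhibition of aggregation exceeds 20%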;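 note: compound exposure lasted 3 days before fixation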;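 for nuclei count: percent of the per-plate median nuclei count of sample wells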). As to conditions: exon1htt(103Q)mCFP cell line, aggregate imaging, at 2 µM; inhibition of aggregation: stronger effect = higher value; nuclei count: measured here: cell count, toxicity.
The nature of test [3]: inhibitors of E-selectin induction by TNFa, primary screen, imaging, HUVEC, immunofluorescence, MLSMR starter and 10KST1 sets (AID 487;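 active = visually confirmed hit in the image check and inhibition above 20%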;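 for inhibition: signal is fraction of cell area covered by stained E-selectin grains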;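 for nuclei count: 100% = median nuclei count of all wells on the same plate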). As to conditions: HUVEC TNFalpha-induced E-selectin immunofluorescence imaging, at 2 µM; inhibition: stronger effect = higher value; nuclei count: measured here: cell number, toxicity.
In test [4] the target is Voltage-gated potassium channel subunit beta-2 (Rattus norvegicus) (UniProt P62483). The test can be described thus: KvBeta enzyme negative modulators, primary screen, biochemical, NADPH fluorescence (AID 622;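 active = fluorescence slope higher than the sample average by over 3 SD, cut at about -0.22 in these data, passing the limit was not always enough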;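 note: slope of raw intensity against log time taken from 70 to 1610 s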). Particulars: recombinant KvBeta, 4-cyanobenzaldehyde reduction, at 10 µM, stronger effect = higher value.
Chain of Voltage-gated potassium channel subunit beta-2 (Rattus norvegicus) (P62483 whole entry, looked up): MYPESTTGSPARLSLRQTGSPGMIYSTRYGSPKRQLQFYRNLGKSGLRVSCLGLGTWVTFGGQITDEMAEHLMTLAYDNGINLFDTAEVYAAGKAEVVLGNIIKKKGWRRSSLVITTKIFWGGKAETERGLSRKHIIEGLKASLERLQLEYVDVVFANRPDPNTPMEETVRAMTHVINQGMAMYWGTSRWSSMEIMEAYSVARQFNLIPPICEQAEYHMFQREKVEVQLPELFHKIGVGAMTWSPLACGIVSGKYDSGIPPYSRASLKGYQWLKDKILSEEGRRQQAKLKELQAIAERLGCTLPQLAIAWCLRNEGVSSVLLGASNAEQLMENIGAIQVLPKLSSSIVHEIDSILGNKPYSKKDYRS
For test [5] the target is unchanged. The test can be described thus: KvBeta positive modulators, primary screen, biochemical, NADPH fluorescence (AID 623;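 active = NADPH fluorescence slope more negative than the mean of all samples by about 3 SD, 99.7% confidence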;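 note: fluorescence intensity change per second fitted from 20 to 320 s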). As to conditions: Recombinant KvBeta, NADPH fluorescence decrease slope, 10 min; at 10 µM; stronger effect = lower value.
Test [6] addresses Alpha-2C adrenergic receptor (Homo sapiens) (UniProt P18825). The test is described as follows: modulators of alpha2C/GIRK thallium flux, primary screen, cell-based, HEK293 alpha2C/GIRK1/2 (AID 624;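 active = fluorescence slope after compound addition differing from the mean of all screened samples at 99.7% confidence, in either direction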;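 note: slope of fluorescence ratio to pre-addition baseline per second over 15 to 24 s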). As to conditions: thallium flux BTC fluorescence, at 10 µM, actives lie on both sides.
Test [7] can be described thus: inhibitors of Sendai virus-induced IRF3 signaling, primary screen, TLR/RLR signaling modifier project, cell-based, Sendai virus stimulus, luciferase, 10K MLSCN set (AID 602276;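 active = inhibition at or above 50% at 10 µM; inactive = inhibition below 50%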;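 note: firefly luciferase from ISG56 promoter only with Renilla not read in this screen; 0% = Sendai virus plus DMSO and 100% = medium plus DMSO without virus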). Particulars: HEK293 RL24 IRF3 luciferase reporter, at 10 µM, stronger effect = higher value. Background: Reporter assays use an easily measured gene product as a stand-in for the process of interest.
Test [8] is described as follows: inhibitors of poly I:C-induced TLR3 signaling, primary screen, cell-based, poly I:C stimulus, luciferase, 10K MLSCN set (AID 602277). As to conditions: HEK293-TLR3 RL24 IRF3 luciferase reporter, at 10 µM, stronger effect = higher value.

Active and inactive are the calls of the source.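 Rule for the calls, unless noted: active = inhibition of the reporter signal at or above 50%; inactive = inhibition below 50%.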

Chain of Alpha-2C adrenergic receptor (Homo sapiens) (P18825 whole entry, looked up): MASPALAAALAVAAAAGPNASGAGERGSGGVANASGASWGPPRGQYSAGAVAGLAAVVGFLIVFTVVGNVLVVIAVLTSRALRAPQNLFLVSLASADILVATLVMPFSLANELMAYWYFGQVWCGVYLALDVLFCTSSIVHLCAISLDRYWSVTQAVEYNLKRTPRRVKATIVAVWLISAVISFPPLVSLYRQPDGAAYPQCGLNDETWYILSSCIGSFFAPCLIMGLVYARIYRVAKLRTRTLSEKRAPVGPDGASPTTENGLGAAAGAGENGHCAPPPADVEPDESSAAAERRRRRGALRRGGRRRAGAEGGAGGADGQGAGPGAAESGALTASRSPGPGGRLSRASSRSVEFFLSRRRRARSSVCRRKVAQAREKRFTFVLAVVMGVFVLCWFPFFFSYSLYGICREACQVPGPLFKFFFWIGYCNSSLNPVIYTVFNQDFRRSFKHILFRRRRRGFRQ

On to `Clc1ccc(-n2nnnc2Sc2ncnc3sccc23)cc1`, for which the cell count in test [1] was determined as 530. Further, the inhibition in test [1] is -9% (inactive); in test [3], -12.2% (inactive); in test [7], 5.22% (inactive); in test [8] it was 66.8% (active). The inhibition of aggregation in test [2] was -12.2% (inactive). The results for the nuclei count in test [2] and in test [3] were 107% and 122%, respectively. Also, the fluorescence slope in test [4] was -0.528 (inactive). Further, in test [5], the NADPH fluorescence slope was -4.1e-05 (inactive). For the same compound, the slope in test [6] was 0.00502 (inactive).

Consider `CCCC(=O)N(c1ccc2oc(=O)sc2c1)S(=O)(=O)c1ccccc1`, for which, in test [1], the cell count was 318. Moreover, the inhibition in test [1] was 3.5% (inactive); in test [3], -45.1% (inactive); in test [7], 14.8% (inactive); in test [8], 17.5% (inactive). Moreover, the inhibition of aggregation in test [2] was -12.8% (inactive). Besides, the figures for the nuclei count in test [2] and in test [3] were 104% and 80%, respectively. In addition, in test [4], the fluorescence slope is -0.61 (inactive). Moreover, in test [5], the NADPH fluorescence slope was -2.4e-05 (inactive). For the same compound, the slope in test [6] is 0.00625 (inactive).

As to `COc1ccc(NS(=O)(=O)c2ccc(NC(C)=O)cc2)cc1OC`, the cell count in test [1] is 352. Besides, the inhibition was -8.4% (inactive) in test [1], -3.3% (inactive) in test [3], -6.14% (inactive) in test [7] and -66.4% (inactive) in test [8]. For the same compound, in test [2], the inhibition of aggregation was 2.1% (inactive). The nuclei count in test [2] was found to be 99.6%; in test [3] it was 76.2%. Besides, the fluorescence slope in test [4] is -0.379 (inactive). In addition, the NADPH fluorescence slope in test [5] is 1.1e-05 (inactive). The slope in test [6] was 0.00616 (inactive).

`Clc1cccc(-c2nnc(-c3ccccc3)o2)c1`: in test [1], the cell count amounted to 610. Further, the inhibition in test [1] was -15.9% (inactive); in test [3], 4.7% (inactive); in test [7], -18.1% (inactive); in test [8] it was -47% (inactive). In addition, the inhibition of aggregation in test [2] was -13.5% (inactive). Moreover, the figures for the nuclei count in test [2] and in test [3] were 110% and 124%, respectively. Further, the fluorescence slope in test [4] is -0.391 (inactive). In test [5], the NADPH fluorescence slope was 3.1e-05 (inactive). Further, the slope in test [6] is 0.00595 (inactive).

On to `O=C(NCc1ccccc1)C1CCCN1S(=O)(=O)c1cccc2cccnc12` (centres undefined), for which the cell count in test [1] came out at 521. Besides, the inhibition is -4.4% (inactive) in test [1], -42.2% (inactive) in test [3], 3.4% (inactive) in test [7] and 34.5% (inactive) in test [8]. For the same compound, the inhibition of aggregation in test [2] was -7.9% (inactive). Also, the nuclei count was found to be 67.5% in test [2] and 111% in test [3]. For the same compound, in test [4], the fluorescence slope is -0.561 (inactive). For the same compound, in test [5], the NADPH fluorescence slope was 3.4e-05 (inactive). For the same compound, the slope in test [6] is 0.00702 (inactive).

Regarding `CC(=O)c1cc(F)c(N2CCN(C(=O)Cc3ccccc3)CC2)cc1C`, the cell count in test [1] was determined as 774. Moreover, the inhibition in test [1] was -3.9% (inactive); in test [3] it was -25.8% (inactive); in test [7], 3.34% (inactive); in test [8], 0.856% (inactive). Also, the inhibition of aggregation in test [2] was -30.4% (inactive). Also, the nuclei count in test [2] is 84.3%; in test [3] it was 110%. Besides, the fluorescence slope in test [4] was -0.493 (inactive). The NADPH fluorescence slope in test [5] is -6.1e-05 (inactive). The slope in test [6] was 0.00566 (inactive).

With `Cc1cc(NC(=O)Cc2cn3ccsc3n2)n(-c2ccccc2)n1`, the cell count in test [1] is 823. In addition, the inhibition in test [1] was -16.9% (inactive); in test [3], -23.9% (inactive); in test [7] it was 5.91% (inactive); in test [8] it was 5.15% (inactive). Besides, the inhibition of aggregation in test [2] was -16.8% (inactive). Further, the values for the nuclei count in test [2] and in test [3] were 104% and 106%, respectively. The fluorescence slope in test [4] is -0.308 (inactive). In test [5], the NADPH fluorescence slope was -1.7e-07 (inactive). In addition, the slope in test [6] was 0.00558 (inactive).

For the compound `Cc1c(C#N)c2ccccc2n1CC(=O)N1CCc2ccccc2C1`, the cell count in test [1] was found to be 583. For the same compound, the inhibition was 6% (inactive) in test [1], 11.5% (inactive) in test [3], -9.66% (inactive) in test [7] and 21.9% (inactive) in test [8]. Besides, the inhibition of aggregation in test [2] was 8.7% (inactive). Besides, the nuclei count in test [2] came out at 95.3%; in test [3], 114%. The fluorescence slope in test [4] was -0.581 (inactive). For the same compound, the NADPH fluorescence slope in test [5] is -4.4e-05 (inactive). In addition, in test [6], the slope is 0.00747 (inactive).

Regarding `CCOc1ccccc1NC(=O)NC1CCN(CC(=O)Nc2ccc3c(c2)OCCO3)CC1`, in test [1], the cell count stood at 285. In addition, the inhibition in test [1] was -4.8% (inactive); in test [3] it was -0.8% (inactive); in test [7], 19.4% (inactive); in test [8] it was 26.5% (inactive). Moreover, the inhibition of aggregation in test [2] is 2% (inactive). Moreover, the nuclei count in test [2] is 115%; in test [3], 87.4%. In addition, the fluorescence slope in test [4] was -0.499 (inactive). Also, the NADPH fluorescence slope in test [5] was 4.9e-05 (inactive). For the same compound, the slope in test [6] is 0.00583 (inactive).

For the compound `COc1ccccc1-c1nnc(NC(=O)c2ccc(S(=O)(=O)N(C)Cc3ccccc3)cc2)o1`, the cell count in test [1] turned out to be 391. For the same compound, the inhibition in test [1] is 6.1% (inactive); in test [3] it was -6.7% (inactive); in test [7], 14.7% (inactive); in test [8], 25.7% (inactive). Further, in test [2], the inhibition of aggregation was 9.9% (inactive). Further, the nuclei count in test [2] is 92.8%; in test [3] it was 99.4%. For the same compound, the fluorescence slope in test [4] is -0.478 (inactive). The NADPH fluorescence slope in test [5] was -1.3e-05 (inactive). In addition, in test [6], the slope was 0.00777 (inactive).

`CCCCc1ccc(NC(=O)N[C@H](C(=O)O)C(C)C)cc1`: in test [1], the cell count amounted to 388. Further, the inhibition was -19.8% (inactive) in test [1], -26.2% (inactive) in test [3], -0.498% (inactive) in test [7] and -7.11% (inactive) in test [8]. For the same compound, in test [2], the inhibition of aggregation was -0.3% (inactive). The nuclei count in test [2] is 89.1%; in test [3] it was 84.1%. Moreover, the fluorescence slope in test [4] was -0.481 (inactive). Also, in test [5], the NADPH fluorescence slope is 1.8e-05 (inactive). Also, in test [6], the slope is 0.00552 (inactive).

With `O=C(Nc1ccccc1-c1ccccc1)NC1CCN(C(=O)N2CCOCC2)CC1`, the cell count in test [1] came out at 497. The inhibition was 0% (inactive) in test [1], 6.6% (inactive) in test [3], 13.4% (inactive) in test [7] and 18.7% (inactive) in test [8]. In addition, the inhibition of aggregation in test [2] was -19.4% (inactive). Also, the nuclei count was found to be 113% in test [2] and 96.7% in test [3]. For the same compound, the fluorescence slope in test [4] was -0.5 (inactive). Besides, the NADPH fluorescence slope in test [5] is -4.4e-05 (inactive). The slope in test [6] is 0.00404 (inactive).

Take `O=C(NC(=O)c1cccc(F)c1)OC[C@@H]1CCCN2CCCC[C@H]12`: the cell count in test [1] was found to be 600. Further, the inhibition in test [1] is -5.8% (inactive); in test [3] it was -55.2% (inactive); in test [7], 8.41% (inactive); in test [8], 28.6% (inactive). Moreover, the inhibition of aggregation in test [2] was -12.4% (inactive). For the same compound, the nuclei count in test [2] worked out at 77.9%; in test [3], 113%. Further, the fluorescence slope in test [4] is -0.491 (inactive). For the same compound, in test [5], the NADPH fluorescence slope was 1.1e-05 (inactive). Moreover, the slope in test [6] was 0.00714 (inactive).

Consider `CCn1c(C(C#N)/C(=N\S(=O)(=O)c2cccs2)c2ccccc2)nc2ccccc21` (centres undefined), for which, in test [1], the cell count came to 694. In addition, the inhibition in test [1] is 25.4% (active); in test [3], -188% (inactive); in test [7] it was 10.5% (inactive); in test [8] it was 40.9% (inactive). Moreover, the inhibition of aggregation in test [2] is -17.3% (inactive). Further, the nuclei count in test [2] is 94.2%; in test [3] it was 119%. Further, the fluorescence slope in test [4] was -0.493 (inactive). For the same compound, the NADPH fluorescence slope in test [5] is -3.2e-06 (inactive). In test [6], the slope is 0.00669 (inactive).
